Assay results as given in PubChem BioAssay AID602124 (The Scripps Research Institute Molecular Screening Center, 2011).
In all, about 1,300 compounds went through this assay and about 630 (48%) were called active. So high a share suggests a set chosen from earlier hits. This is one part of a sample in which actives are shown more often than they occur. No stated cut-off is given here; in the data, active means inhibition above about 6.5%; inactive means the rest.

These compounds were tested against Tyrosine-protein kinase ABL1 (Homo sapiens) + Ras and Rab interactor 1 (Homo sapiens) (UniProt P00519+Q13671) (assay: disruptors of human Abl and Rin1 association – biochemical, TR-FRET, confirmation (AID 602124)). Conditions: TR-FRET Rin1-Abl binding, purified proteins; at 7.35 µM; stronger effect = higher value.
Sequence of Tyrosine-protein kinase ABL1 (Homo sapiens) + Ras and Rab interactor 1 (Homo sapiens) (P00519 whole entry, looked up): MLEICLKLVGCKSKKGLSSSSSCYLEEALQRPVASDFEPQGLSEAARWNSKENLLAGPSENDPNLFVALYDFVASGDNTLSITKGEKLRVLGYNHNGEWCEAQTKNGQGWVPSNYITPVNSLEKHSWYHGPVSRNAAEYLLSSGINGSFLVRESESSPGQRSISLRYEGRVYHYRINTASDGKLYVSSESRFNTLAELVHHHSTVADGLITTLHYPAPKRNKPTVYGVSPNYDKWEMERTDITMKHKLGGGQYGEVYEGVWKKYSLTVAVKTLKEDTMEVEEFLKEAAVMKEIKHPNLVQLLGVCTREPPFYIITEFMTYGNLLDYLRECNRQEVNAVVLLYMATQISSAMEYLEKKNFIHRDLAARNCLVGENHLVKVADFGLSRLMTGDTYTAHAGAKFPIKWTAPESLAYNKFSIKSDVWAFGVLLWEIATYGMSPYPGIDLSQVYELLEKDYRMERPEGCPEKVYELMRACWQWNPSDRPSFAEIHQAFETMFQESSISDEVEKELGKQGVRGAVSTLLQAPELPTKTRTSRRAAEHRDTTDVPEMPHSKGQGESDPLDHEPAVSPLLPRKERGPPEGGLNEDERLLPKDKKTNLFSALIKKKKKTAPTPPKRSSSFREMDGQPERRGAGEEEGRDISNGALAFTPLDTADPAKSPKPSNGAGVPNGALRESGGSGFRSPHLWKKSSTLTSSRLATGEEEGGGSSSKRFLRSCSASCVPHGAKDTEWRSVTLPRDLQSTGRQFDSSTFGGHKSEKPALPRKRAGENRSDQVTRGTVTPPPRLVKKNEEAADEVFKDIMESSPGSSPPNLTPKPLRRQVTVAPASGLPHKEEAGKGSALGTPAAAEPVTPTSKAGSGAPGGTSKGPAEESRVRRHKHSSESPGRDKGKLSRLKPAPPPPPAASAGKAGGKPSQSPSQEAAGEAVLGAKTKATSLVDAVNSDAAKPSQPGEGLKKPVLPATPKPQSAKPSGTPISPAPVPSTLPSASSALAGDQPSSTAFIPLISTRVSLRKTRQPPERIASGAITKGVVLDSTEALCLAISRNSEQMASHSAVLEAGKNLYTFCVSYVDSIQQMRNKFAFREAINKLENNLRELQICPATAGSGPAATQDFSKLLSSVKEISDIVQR
Sequence of Tyrosine-protein kinase ABL1 (Homo sapiens) + Ras and Rab interactor 1 (Homo sapiens) (Q13671 whole entry, looked up): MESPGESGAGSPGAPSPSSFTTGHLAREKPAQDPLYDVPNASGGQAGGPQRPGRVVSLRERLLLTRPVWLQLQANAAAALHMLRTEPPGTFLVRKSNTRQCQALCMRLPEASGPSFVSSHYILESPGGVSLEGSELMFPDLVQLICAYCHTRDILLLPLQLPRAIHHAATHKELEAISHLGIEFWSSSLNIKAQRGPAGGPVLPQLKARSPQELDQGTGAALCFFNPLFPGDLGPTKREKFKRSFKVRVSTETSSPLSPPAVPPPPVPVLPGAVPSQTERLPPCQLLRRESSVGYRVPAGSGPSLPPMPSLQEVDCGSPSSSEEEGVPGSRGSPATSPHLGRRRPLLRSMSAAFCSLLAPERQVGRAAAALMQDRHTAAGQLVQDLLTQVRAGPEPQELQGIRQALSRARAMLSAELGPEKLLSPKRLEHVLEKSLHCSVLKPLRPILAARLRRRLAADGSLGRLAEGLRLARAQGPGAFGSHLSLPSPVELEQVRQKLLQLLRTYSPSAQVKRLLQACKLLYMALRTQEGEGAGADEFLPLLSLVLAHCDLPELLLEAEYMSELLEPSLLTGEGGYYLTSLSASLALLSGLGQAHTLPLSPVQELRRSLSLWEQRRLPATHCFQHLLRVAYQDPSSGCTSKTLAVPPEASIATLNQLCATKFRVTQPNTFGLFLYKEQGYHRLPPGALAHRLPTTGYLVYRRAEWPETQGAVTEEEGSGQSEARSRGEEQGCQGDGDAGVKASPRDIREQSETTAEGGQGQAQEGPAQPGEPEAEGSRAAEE

Row | Compound | inhibition
1 | CSCCC(c1nnnn1C(C)(C)C)N1CCC(n2c(=O)[nH]c3ccccc32)CC1 (stereo unspecified) | 16.5% (active)
